# Where “and” joins values, the source holds several entries; their conditions need not be identical. Identical values can stand only once. This is part of a sample that, as a whole, favours compounds with a hit. Of some 83,000 tested, about 20% had one in any assay.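 Results are percent growth after 48 hours of single-concentration exposure. 100 means growth as in untreated cells, lower positive values show inhibition; negative values down to -100 show cell death.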 Calls of active or inactive are those of the source.
# Test system: MCF7 breast
# Test: NCI-60 one-dose screen, 48 h (100 = growth as untreated, 0 = no growth, -100 = all killed)
# Conditions: 10 µM unless noted
# Procedure: Growth inhibition of the MCF7 human tumor cell line is measured as a screen for anti-cancer activity. Cells are grown in 96 well plates and exposed to the test compound for 48 hours. Compounds are tested at a single concentration, which is 10^-5 M for most compounds. The reported endpoint is percent growth (GI% or GIPRCNT), where numbers from 0 - 100% represent growth inhibition, and numbers from -100% - 0 represent cell death. For example, a value of 40 represents 60% growth inhibition. A value of 0 means no net growth occurred over the course of the experiment. A value of -40 indicates 40% of cells at the beginning of the experiment died by the end of the experiment. A value of -100 means all cells are dead at the end of the experiment.
# NCI-60 Human Tumor Cell Lines Screen was performed using the standard one-dose NCI protocol, which is described in more detail at https://dtp.cancer.gov/discovery_development/nci-60/default.htm.
# Compounds with GIPRCNT values below 10 were considered active. Activity score was based on GIPRCNT using the following formula: […]
# Score is 0 for GIPRCNT values of 100 or above, 50 for GIPRCNT values of 0, and 100 for GIPRCNT values of -100.
row,Compound,growth
1,Cc1ccc(-c2c3c(N)c4c(nc3nc3c2c(C)nn3-c2ccccc2)CCCC4)cc1,94.2% (inactive)
2,COc1ccccc1-n1c(SCc2cc(OC)c(OC)c(OC)c2)nc2ccc(Cl)cc2c1=O,15.6% (inactive)
3,CC(C)NCC(O)COc1ccc(CCOCC2CC2)cc1 (stereo not given),107% (inactive)
4,Cc1cccc2c(=O)c3c(sc12)c(NCCNCCO)nc1ccccc13,-69% (active)
5,CCCCC(=O)N/N=C/c1cc(I)cc(I)c1O,41.5% (inactive)
6,CCCCOC(=O)C1CN2C(=NC1(C(F)(F)F)C(F)(F)F)Sc1ccccc12 (stereo not given),6.83% [100 µM] (active) and 25.5% [100 µM] (inactive)
7,CCOC(=O)CCC(NC(=O)c1ccc(OCc2nc3cc(C(F)(F)F)ccc3nc2-c2ccccc2)cc1)C(=O)OCC (stereo not given),32% [100 µM] (inactive) and -53% [100 µM] (active)
8,CC(=O)OC[C@]1(C)C=C2C(=O)[C@](C)(O)C3(CC3)C(C)=C2[C@H]1OC(C)=O,57.1% (inactive)
9,CC1(C)CC2(C)OC(=N)C1(C#N)C2(C#N)C#N (stereo not given),-56.8% [100 µM] (active) and -71.8% [100 µM] (active)
10,O=C(COc1cccc(/C=C2\COc3ccccc3C2=O)c1)c1ccccc1,7.63% (active)
11,O=C1OCC2=C1C(c1ccc3c(c1)OCO3)CC(=O)N2c1cccc(Cl)c1 (stereo not given),86.7% (inactive)
12,N#Cc1c(=N)cc2c3ccccc3oc3c(C#N)c(N)[nH]c1c32,74.3% [100 µM] (inactive) and 24.3% [100 µM] (inactive)
13,O=C(NCc1ccco1)C1CCN(S(=O)(=O)c2ccc(Cl)cc2)CC1,64.7% (inactive)
14,Cc1nc(NC(=O)COc2cccc(/C=C3\COc4ccccc4C3=O)c2)sc1C,-58.7% (active)
15,OC[C@@H](O)[C@@H](O)CO,99.9% (inactive)
16,C=C[C@H]1C[C@@H]2C[C@@H]3[C@H]4C/C=C\C(=O)NCCCC5NC(=O)C(=C(O)/C=C/[C@@H]4CC(=O)[C@H]3[C@@H]2[C@H]1C)C5=O (stereo not given in full),-63.8% (active)
17,CC(=O)OC[C@H](O)[C@@]1(O)CC[C@H]2[C@@H]3CCC4=CC(=O)CC[C@]4(C)[C@H]3[C@@H](O)C[C@@]21C,112% (inactive)
18,COc1nc2c(cc1S(=O)(=O)c1ccccc1)CCc1c-2cnn1-c1cccc(Cl)c1,87.5% (inactive)
19,N#Cc1c(-c2cccc(F)c2)cc(-c2ccc(Br)s2)[nH]c1=O,63.4% (inactive)
20,Nc1cccc2c(=S)c3ccccc3[nH]c12,85.6% (inactive)

row,Compound,growth
1,N#CCCN1CCN(CCC#N)C1=S,101% (inactive)
2,Cc1ccc2c(c1)c(Sc1ccc(C(=O)NO)cc1)c1n2CN(C)CC1,16.6% (inactive)
3,Clc1cccc(Cl)c1Nc1ccc2nnc(-c3ccncc3)n2n1,95.2% (inactive)
4,CCCC1=NNC(=O)C1,96.3% (inactive)
5,O=C1N(c2ccccc2)N=C2c3ccncc3C3=NN(c4ccccc4)C(=O)C123 (stereo not given),28.9% [100 µM] (inactive) and -33.6% [100 µM] (active)
6,CCOc1cc2c(cc1O)C(=O)C[C@@H]1[C@@H]2CC[C@]2(C)[C@@H](O)CC[C@@H]12,4.23% [100 µM] (active) and -100% [100 µM] (active)
7,COc1cc(C2CC(=O)Nc3c2ccc2ccccc32)cc(Br)c1OC (stereo not given),9.65% (active)
8,COC(=O)[C@@]12CC[C@@H](C)[C@]3(C[C@@H](c4ccoc4)OC3=O)[C@H]1CC[C@@H]1O[C@@]12C,96.7% (inactive)
9,COc1cc(CNCCCN2C(=O)c3ccc4c5c(ccc(c35)C2=O)C(=O)N(CCCNCc2cc(OC)c(OC)c(OC)c2)C4=O)cc(OC)c1OC,-58.1% (active)
10,CCN(CC)CCCNc1ccc(C)c2sc3ccccc3c(=O)c12,-67.1% (active)
11,O=C(Nc1ccc(Cl)c(Cl)c1)NC(CO)(CO)CO,97.4% (inactive)
12,Cc1ccc(C(=O)Nc2ccccc2N)cc1,74.8% (inactive)
13,O=S(=O)(/N=C1C=C/C(=N\S(=O)(=O)c2ccccc2)c2ccccc2\1)c1ccccc1,84.1% (inactive)
14,COc1ncnc2c1ncn2C/C(Br)=C(\Br)CCl,0.237% (active)
15,COc1c(O)c2c3c(c1OC)-c1ccccc1CC3N(S(=O)(=O)c1ccc(C)cc1)CC2 (stereo not given),20.2% (inactive)
16,C=C(C)COC(=O)c1ccccc1C(=O)OCC1(C)CO1 (stereo not given),104% (inactive)
17,N#Cc1c(O)c2c(c(O)c1C#N)C(=O)c1ccccc1C2=O,46.2% (inactive)
18,CC(C)OC1=C(Cl)C(=O)c2ccccc2C1=O,73.2% (inactive)
19,CCCC(=O)Oc1c2ccsc2c(OC(=O)CCC)c2ccsc12,-72.6% [100 µM] (active) and -100% [100 µM] (active)
20,CCCCCn1c(=N)n(CC(O)COc2cccc(C)c2)c2ccccc21 (stereo not given),7.34% (active)

# From PubChem BioAssay (NCI)
